From the supplement of paper PMC4022240
± gives the standard deviation.

Experiments:
Experiment in all cases: peptide microarray binding signal (635 nm), min-max normalized on array (fraction of array maximum); higher = stronger binding
Details in all cases: peptide region: H3 20-32
[1] = molecular target: T1, HaloTag-ATRX ADD domain (163-292)
T1 chain: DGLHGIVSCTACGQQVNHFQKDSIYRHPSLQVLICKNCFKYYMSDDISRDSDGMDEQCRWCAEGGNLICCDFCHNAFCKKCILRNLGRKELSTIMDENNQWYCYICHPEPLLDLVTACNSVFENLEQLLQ
Procedure, shortened: (§1)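 Binding signal is the mean intensity of triplicate spots, min-max scaled within each library. Histone 13-mer peptide–cellulose conjugates were spotted in triplicate on nitrocellulose with a Cy3 tracer and blocked overnight at 4°C. Probing lasted 1 h at 4°C, either with biotin-labelled HaloTag reader fusions (10 nM to 1 μM) and streptavidin-Alexa Fluor 647 or with rabbit histone antibodies (1:10,000 to 1:2,000) and anti-rabbit Alexa 647. An Axon GenePix 4000B read signal at 635 nm and misprints at 532 nm.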

[2] = molecular target: HaloTag-ING2 PHD (mouse Ing2 200-280)
Procedure, shortened: as §1

[3] = molecular target: anti-H3K4me3 antibody ab8580
Procedure, shortened: as §1

[4] = molecular target: anti-H3K9me3 antibody ab8898
Procedure, shortened: as §1

[5] = peptide modifications: H3R26cit, binder concentration: 1:2,000 dilution
[6] = peptide modifications: H3R26cit, binder concentration: 1:10,000 dilution
[7] = peptide modifications: H3K27ac, binder concentration: 1:2,000 dilution
[8] = peptide modifications: H3K27ac, binder concentration: 1:10,000 dilution
[9] = peptide modifications: H3R26cit H3K27me1, binder concentration: 1:2,000 dilution
[10] = peptide modifications: H3R26cit H3K27me1, binder concentration: 1:10,000 dilution
[11] = peptide modifications: H3R26me1, binder concentration: 1:2,000 dilution
[12] = peptide modifications: H3R26me1, binder concentration: 1:10,000 dilution
[13] = peptide modifications: H3K27me2, binder concentration: 1:2,000 dilution
[14] = peptide modifications: H3K27me2, binder concentration: 1:10,000 dilution
[15] = peptide modifications: H3K27me1 H3S28ph, binder concentration: 1:2,000 dilution
[16] = peptide modifications: H3K27me1 H3S28ph, binder concentration: 1:10,000 dilution
[17] = peptide modifications: H3R26cit H3K27ac, binder concentration: 1:2,000 dilution
[18] = peptide modifications: H3R26cit H3K27ac, binder concentration: 1:10,000 dilution
[19] = peptide modifications: H3R26me1 H3K27ac, binder concentration: 1:2,000 dilution
[20] = peptide modifications: H3R26me1 H3K27ac, binder concentration: 1:10,000 dilution
[21] = peptide modifications: H3R26me2a H3K27me1, binder concentration: 1:2,000 dilution
[22] = peptide modifications: H3R26me2a H3K27me1, binder concentration: 1:10,000 dilution
[23] = peptide modifications: H3R26me1 H3K27me2, binder concentration: 1:2,000 dilution
[24] = peptide modifications: H3R26me1 H3K27me2, binder concentration: 1:10,000 dilution

Binder: LATKAARKSAPAT [H3 20-32 L A T K A A Rcit K S A P A T]
- peptide microarray binding signal ([1]; peptide modifications: H3R26cit, binder concentration: 50 nM): 0.00411 ± 8.3e-05
- peptide microarray binding signal ([1]; peptide modifications: H3R26cit, binder concentration: 500 nM): 0.00633 ± 0.00025
- peptide microarray binding signal ([2]; peptide modifications: H3R26cit, binder concentration: 10 nM): 0.00824 ± 0.00018
- peptide microarray binding signal ([2]; peptide modifications: H3R26cit, binder concentration: 100 nM): 0.0125 ± 0.00034
- peptide microarray binding signal [3, 5]: 0.00296 ± 0.00035
- peptide microarray binding signal [3, 6]: 0.00285 ± 6.5e-05
- peptide microarray binding signal [4, 5]: 0.00168 ± 3.3e-05
- peptide microarray binding signal [4, 6]: 0.00138 ± 1.4e-05

Binder: LATKAARKSAPAT [H3 20-32 L A T K A A R Kac S A P A T]
- peptide microarray binding signal ([1]; peptide modifications: H3K27ac, binder concentration: 50 nM): 0.00542 ± 6.7e-05
- peptide microarray binding signal ([1]; peptide modifications: H3K27ac, binder concentration: 500 nM): 0.00819 ± 0.00035
- peptide microarray binding signal ([2]; peptide modifications: H3K27ac, binder concentration: 10 nM): 0.013 ± 0.00049
- peptide microarray binding signal ([2]; peptide modifications: H3K27ac, binder concentration: 100 nM): 0.0498 ± 0.05
- peptide microarray binding signal [3, 7]: 0.00461 ± 0.00054
- peptide microarray binding signal [3, 8]: 0.00508 ± 0.00032
- peptide microarray binding signal [4, 7]: 0.00281 ± 0.00022
- peptide microarray binding signal [4, 8]: 0.002652 ± 2.3e-05

Binder: LATKAARKSAPAT [H3 20-32 L A T K A A Rcit Kme S A P A T]
- peptide microarray binding signal ([1]; peptide modifications: H3R26cit H3K27me1, binder concentration: 50 nM): 0.0118 ± 0.0037
- peptide microarray binding signal ([1]; peptide modifications: H3R26cit H3K27me1, binder concentration: 500 nM): 0.011 ± 0.002
- peptide microarray binding signal ([2]; peptide modifications: H3R26cit H3K27me1, binder concentration: 10 nM): 0.0174 ± 0.00085
- peptide microarray binding signal ([2]; peptide modifications: H3R26cit H3K27me1, binder concentration: 100 nM): 0.0171 ± 0.0017
- peptide microarray binding signal [3, 9]: 0.00427 ± 0.00087
- peptide microarray binding signal [3, 10]: 0.00576 ± 0.00078
- peptide microarray binding signal [4, 9]: 0.00346 ± 0.0001
- peptide microarray binding signal [4, 10]: 0.002249 ± 2.1e-05

Binder: LATKAARKSAPAT [H3 20-32 L A T K A A Rme K S A P A T]
- peptide microarray binding signal ([1]; peptide modifications: H3R26me1, binder concentration: 50 nM): 0.00408 ± 8.9e-05
- peptide microarray binding signal ([1]; peptide modifications: H3R26me1, binder concentration: 500 nM): 0.006381 ± 3.8e-05
- peptide microarray binding signal ([2]; peptide modifications: H3R26me1, binder concentration: 10 nM): 0.00824 ± 0.00019
- peptide microarray binding signal ([2]; peptide modifications: H3R26me1, binder concentration: 100 nM): 0.0116 ± 0.00028
- peptide microarray binding signal [3, 11]: 0.00342 ± 0.0002
- peptide microarray binding signal [3, 12]: 0.00325 ± 0.00018
- peptide microarray binding signal [4, 11]: 0.00187 ± 4.7e-05
- peptide microarray binding signal [4, 12]: 0.00161 ± 3.1e-05

Binder: LATKAARKSAPAT [H3 20-32 L A T K A A R Kme2 S A P A T]
- peptide microarray binding signal ([1]; peptide modifications: H3K27me2, binder concentration: 50 nM): 0.00292 ± 6.9e-05
- peptide microarray binding signal ([1]; peptide modifications: H3K27me2, binder concentration: 500 nM): 0.003238 ± 2.5e-05
- peptide microarray binding signal ([2]; peptide modifications: H3K27me2, binder concentration: 10 nM): 0.00567 ± 0.00012
- peptide microarray binding signal ([2]; peptide modifications: H3K27me2, binder concentration: 100 nM): 0.00581 ± 0.00013
- peptide microarray binding signal [3, 13]: 0.00193 ± 6.9e-05
- peptide microarray binding signal [3, 14]: 0.00205 ± 3.8e-05
- peptide microarray binding signal [4, 13]: 0.00153 ± 0.00012
- peptide microarray binding signal [4, 14]: 0.00144 ± 3.7e-05

Binder: LATKAARKSAPAT [H3 20-32 L A T K A A R Kme Sph A P A T]
- peptide microarray binding signal ([1]; peptide modifications: H3K27me1 H3S28ph, binder concentration: 50 nM): 0.00502 ± 0.00011
- peptide microarray binding signal ([1]; peptide modifications: H3K27me1 H3S28ph, binder concentration: 500 nM): 0.00762 ± 0.00035
- peptide microarray binding signal ([2]; peptide modifications: H3K27me1 H3S28ph, binder concentration: 10 nM): 0.0135 ± 0.00073
- peptide microarray binding signal ([2]; peptide modifications: H3K27me1 H3S28ph, binder concentration: 100 nM): 0.0189 ± 0.00035
- peptide microarray binding signal [3, 15]: 0.00485 ± 0.0004
- peptide microarray binding signal [3, 16]: 0.00519 ± 0.00023
- peptide microarray binding signal [4, 15]: 0.00263 ± 0.00013
- peptide microarray binding signal [4, 16]: 0.00277 ± 0.00013

Binder: LATKAARKSAPAT [H3 20-32 L A T K A A Rcit Kac S A P A T]
- peptide microarray binding signal ([1]; peptide modifications: H3R26cit H3K27ac, binder concentration: 50 nM): 0.00486 ± 0.00011
- peptide microarray binding signal ([1]; peptide modifications: H3R26cit H3K27ac, binder concentration: 500 nM): 0.0109 ± 0.00038
- peptide microarray binding signal ([2]; peptide modifications: H3R26cit H3K27ac, binder concentration: 10 nM): 0.0232 ± 0.0013
- peptide microarray binding signal ([2]; peptide modifications: H3R26cit H3K27ac, binder concentration: 100 nM): 0.0235 ± 0.0022
- peptide microarray binding signal [3, 17]: 0.0101 ± 0.00075
- peptide microarray binding signal [3, 18]: 0.00553 ± 0.0019
- peptide microarray binding signal [4, 17]: 0.00415 ± 0.0003
- peptide microarray binding signal [4, 18]: 0.00288 ± 4.3e-05

Binder: LATKAARKSAPAT [H3 20-32 L A T K A A Rme Kac S A P A T]
- peptide microarray binding signal ([1]; peptide modifications: H3R26me1 H3K27ac, binder concentration: 50 nM): 0.00429 ± 0.00036
- peptide microarray binding signal ([1]; peptide modifications: H3R26me1 H3K27ac, binder concentration: 500 nM): 0.0144 ± 0.0011
- peptide microarray binding signal ([2]; peptide modifications: H3R26me1 H3K27ac, binder concentration: 10 nM): 0.0271 ± 0.0026
- peptide microarray binding signal ([2]; peptide modifications: H3R26me1 H3K27ac, binder concentration: 100 nM): 0.0327 ± 0.0033
- peptide microarray binding signal [3, 19]: 0.00627 ± 0.0032
- peptide microarray binding signal [3, 20]: 0.00987 ± 0.00026
- peptide microarray binding signal [4, 19]: 0.0058 ± 0.00049
- peptide microarray binding signal [4, 20]: 0.00306 ± 0.00012

Binder: LATKAARKSAPAT [H3 20-32 L A T K A A Rme2a Kme S A P A T]
- peptide microarray binding signal ([1]; peptide modifications: H3R26me2a H3K27me1, binder concentration: 50 nM): 0.00489 ± 1.8e-05
- peptide microarray binding signal ([1]; peptide modifications: H3R26me2a H3K27me1, binder concentration: 500 nM): 0.00571 ± 0.00016
- peptide microarray binding signal ([2]; peptide modifications: H3R26me2a H3K27me1, binder concentration: 10 nM): 0.0113
- peptide microarray binding signal ([2]; peptide modifications: H3R26me2a H3K27me1, binder concentration: 100 nM): 0.0169 ± 0.00094
- peptide microarray binding signal [3, 21]: 0.00704 ± 0.00042
- peptide microarray binding signal [3, 22]: 0.00879 ± 0.00091
- peptide microarray binding signal [4, 21]: 0.00356 ± 0.00021
- peptide microarray binding signal [4, 22]: 0.00236 ± 3.7e-05

Binder: LATKAARKSAPAT [H3 20-32 L A T K A A Rme Kme2 S A P A T]
- peptide microarray binding signal ([1]; peptide modifications: H3R26me1 H3K27me2, binder concentration: 50 nM): 0.00392 ± 0.00013
- peptide microarray binding signal ([1]; peptide modifications: H3R26me1 H3K27me2, binder concentration: 500 nM): 0.002619 ± 2.1e-05
- peptide microarray binding signal ([2]; peptide modifications: H3R26me1 H3K27me2, binder concentration: 10 nM): 0.00483 ± 0.00013
- peptide microarray binding signal ([2]; peptide modifications: H3R26me1 H3K27me2, binder concentration: 100 nM): 0.00517 ± 7.1e-05
- peptide microarray binding signal [3, 23]: 0.00176
- peptide microarray binding signal [3, 24]: 0.00194
- peptide microarray binding signal [4, 23]: 0.00106 ± 2.2e-05
- peptide microarray binding signal [4, 24]: 0.001211 ± 1.2e-05
